ELG1 repair inh: ELG1-dependent DNA repair inhibition; HEK293T ELG1-luciferase reporter, luminescence, 16 h; DNA damage induced by 5-fluorouridine; Potency, µM (doses to about 46.1 µM), for the others: at the top dose activity change, negative = inhibition, hits mostly inhibitors; 2.3% of 330,000 active; further: on the % scale 0 is the no-effect control and ±100 the full control effect; nearly all actives have a fitted effect of over 55% in size
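5-Fluorouridine DNA damage + compound/DMSO, 2,000 cells/well, 16 h, 37 °C/5% CO2. ONE-Glo, 30 min RT, luminescence. Readout = decrease in reporter signal.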
IDH1 R132H inh: human IDH1 R132H inhibition; O75874; IDH1-R132H enzyme, NADPH consumption, diaphorase/resazurin fluorescence; Potency, µM (doses to about 76.6 µM), without a hit: top-dose activity change, negative = inhibition, hits mostly inhibitors; 0.093% of 390,000 active; further: on the % scale 0 is the no-effect control and ±100 the full control effect; nearly all actives have a fitted effect of over 65% in size
Target sequence (O75874 whole entry R132H, stated change not applied): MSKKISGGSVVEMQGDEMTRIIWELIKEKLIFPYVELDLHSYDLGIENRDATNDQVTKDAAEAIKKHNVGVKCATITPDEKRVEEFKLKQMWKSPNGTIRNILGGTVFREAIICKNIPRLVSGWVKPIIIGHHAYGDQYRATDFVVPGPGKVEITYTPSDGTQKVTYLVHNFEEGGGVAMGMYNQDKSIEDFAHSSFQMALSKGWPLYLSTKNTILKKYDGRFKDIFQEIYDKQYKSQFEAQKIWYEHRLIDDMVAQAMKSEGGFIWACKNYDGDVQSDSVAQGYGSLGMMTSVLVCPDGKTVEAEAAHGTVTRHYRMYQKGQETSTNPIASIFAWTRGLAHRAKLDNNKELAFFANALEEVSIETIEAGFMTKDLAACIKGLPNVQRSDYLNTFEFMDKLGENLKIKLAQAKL
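IDH1-R132H (0.5 ug/mL dispensed) in pH 7.5 Tris buffer was preincubated 30 min with compound, then given a substrate mix of 0.016 mM NADPH and 2 mM alpha-KG for 80 min at room temperature; remaining NADPH was read by diaphorase/resazurin fluorescence.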
Nrf2 activator: Nrf2 pathway activation | AREc32 ARE-luciferase reporter (MCF7-derived line), luminescence, 24 h | Potency, µM (titrated, usually from 46.1 µM), for inactives: at the top dose activation, usual class: activators | 0.31% of 410,000 active; further: % of control where 0% means no effect; nearly all actives have a fitted effect of over 65% in size
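AREc32 cells carrying an ARE-driven firefly luciferase reporter were seeded at 1000 cells/well in OPTI-MEM with 5% FBS, then exposed to compound for 24 hr at 37 deg C. Luminescence was read with Steady-Glo after 30 min at RT.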
Nrf2 block: inhibitors of Nrf2 signaling; 2.1% of 360,000 active; A549 ARE-Fluc reporter, luciferase luminescence, 18-24 h; Potency, µM (doses to about 46 µM), without a hit: at the highest dose activity change, negative = inhibition, usual class: inhibitors; further: on the % scale 0 is the no-effect control and ±100 the full control effect; nearly all actives have a fitted effect of over 60% in size
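Nrf2 function is reported as luminescence of an ARE-controlled luciferase in A549 cells. Compounds were tested at several concentrations, and a CellTiter-Fluor read on the same wells flagged cytotoxicity.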
A549 viability: A549 cytotoxicity, counter-screen for Nrf2 inhibitors; A549 ARE-Fluc cells, CellTiter-Fluor viability, 18-24 h; Potency, µM (doses to about 46 µM), for the others: at the highest dose activity change, negative = cytotoxicity, usual class: inhibitors; 0.16% of 390,000 active; AID 504648; further: on the % scale 0 is the no-effect control and ±100 the full control effect
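A549 ARE-Fluc cells in 5% FBS OPTI-MEM, 5000 cells/well, rested 2 h then exposed to compounds in concentration-response for 18-24 h at 37 °C. Viability by CellTiter-Fluor fluorescence (Ex 405/Em 525) after 30 min; luciferase luminescence (BugLite, 15 min, RT) read afterwards.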
Numbers without * were called inactive; ? = inconclusive; nt = no result given; [ ] = dose if it differs, or a comment. Most compounds without a hit are left out; they make up all but 3.8% or so of the library. The call rests on the fitted dose curve; in most records, active means well fitted curve in the direction sought with a large enough effect; inconclusive means small, poorly fitted or top-dose-only effect, or another doubt; inactive means no such curve, though single readings can be large; an effect the other way counts as inactive or inconclusive. Potency means the concentration at half of the fitted maximal effect.

SMILES	ELG1 repair inh	IDH1 R132H inh	Nrf2 activator	Nrf2 block	A549 viability
O=C1C=C(NCc2ccccc2)c2ccccc2C1=O	12µM*	21%	-2%	?	?
CCN(c1ccccc1)S(=O)(=O)c1cc(NC(=O)Nc2ccccc2C#N)ccc1Cl	21µM*	1%	4%	-2%	1%
O=C(/C=C/c1cccc(F)c1)Nc1nccs1	?	-8%	10µM*	?	1%
CNC1=C(N(C(C)=O)c2ccc(Br)cc2)C(=O)c2ccccc2C1=O	3.7µM*	10%	-3%	16µM*	?
NC(=O)c1sc(-c2ccsc2)cc1NS(=O)(=O)c1ccc(C(F)(F)F)cc1	18µM*	-25%	4%	15µM*	-16%
COc1cc(NC(=O)c2cc(C)nc3c2c(C)nn3-c2ccccc2Cl)cc(OC)c1	nt	1%	1%	-30%	2%
CC(C)(C)SCCNC(=O)/C=C/c1cccc([N+](=O)[O-])c1	?	4%	10µM*	29%	24%
CCOc1ccc(NC(=O)Cn2c(=O)n(Cc3ccc(C(=O)NCc4ccc(C)cc4)cc3)c(=O)c3ccccc32)cc1	nt	-2%	0%	18µM*	-14%
Cc1c(C(=O)N2CCN(C(=O)c3ccccc3)CC2)oc2ccc(F)cc12	18µM*	5%	0%	-7%	-5%
Cc1c(Cl)cccc1NC(=O)CSc1ncccc1C(=O)Oc1ccccc1Cl	nt	-10%	7%	nt	5%
COc1ccc(C2Nc3ccccc3C(=O)N2Cc2ccco2)cc1COc1ccc(N)cc1 (stereo not drawn)	nt	nt	nt	-8%	-15%
O=S(=O)(/C=C/C=C/S(=O)(=O)c1ccccc1)c1ccccc1	nt	-2%	-3%	26µM*	?
O=C(Nc1ccc(OC(F)(F)F)cc1)c1[nH]ncc1[N+](=O)[O-]	-27%	-4%	?	7.3µM*	?
CCOC(=O)[C@H]1[C@H]2COc3ccc(Br)cc3[C@H]2N2C(=O)CN(Cc3ccc(Cl)cc3)C(=O)[C@@]12C	nt	-3%	5%	26µM*	-12%
CC(=O)c1ccc(NC(=O)CSc2ccc(-c3sc(C)nc3C)nn2)cc1	18µM*	0%	0%	0%	-1%
O=C(/C=C/c1cccs1)c1cc(Cl)ccc1O	0%	-4%	14µM*	11%	-5%
COCCNC(=O)Nc1cc(C(=O)NCc2ccc(C(C)C)cc2)ccc1N1CCCC1	nt	0%	7%	nt	6%
CCC1CCc2nc3sc(C(=O)Nc4ccc(C)cc4C)c(N)c3cc2C1 (stereo not drawn)	nt	-10%	-1%	-6%	7%
CCc1ccc(NC(=O)C2CCCN2S(=O)(=O)c2cccc3nsnc23)cc1 (stereo not drawn)	nt	1%	5%	-27%	-9%
O=C(NC1CCCCC1)C(c1ccc2ncccc2c1)N(Cc1ccccc1)C(=O)c1cccs1 (stereo not drawn)	-28%	-6%	3%	18µM*	-26%
COc1ccc(C2c3c(n(Cc4ccccc4)cnc3=N)Oc3ccc4ccccc4c32)cc1OC (stereo not drawn)	nt	nt	nt	3%	-7%
O=C(CC(Nc1ccc(F)cc1)C(=O)O)c1ccccc1 (stereo not drawn)	?	10%	20µM*	?	1%
CCCC/C=C/[C@H](C)[C@@](C)(COC(=O)c1ccc(Br)cc1)Cc1ccccc1	nt	nt	nt	10%	13%
O=c1[nH]c(C2CCN(S(=O)(=O)Cc3ccccc3)CC2)nc2c1nnn2Cc1cccc(Cl)c1	-8%	0%	5%	?	6%
Cc1cccc(-n2cc(CN3CCN(Cc4nccn4C)CC3)c(-c3cccc(F)c3)n2)c1	18µM*	-5%	6%	0%	2%
SMILES	ELG1 repair inh	IDH1 R132H inh	Nrf2 activator	Nrf2 block	A549 viability
COC(=O)[C@@H]1Cc2c([nH]c3ccccc23)C(C)(C)N1C(=O)CCl	?	1%	10µM*	-14%	-7%
CC(=O)N1CCN(Cc2nc3cc(NC(=O)c4cccc(Br)c4)ccc3n2C)CC1	8.2µM*	-1%	3%	?	-28%
O=C(c1cccs1)N1CCC(c2nc3c(nnn3Cc3c(Cl)cccc3Cl)c(=O)[nH]2)CC1	?	-12%	0%	-3%	-13%
Cc1ccc(-c2nnc(Nc3ccc4c(c3)OCO4)c3ccccc23)cc1S(N)(=O)=O	16µM*	7%	4%	?	-6%
COc1ccc(-c2noc(N3CCC(C(=O)Nc4ccc(OC)cc4OC)CC3)n2)cc1	13µM*	-4%	-2%	?	-12%
O=C1CCCc2c1cc(-c1ccccc1)n2-c1ccc(O)cc1	?	-11%	11%	-27%	22%
O=C(NCCc1ccccc1)C(=O)NCC1OCCCN1S(=O)(=O)c1cc(F)ccc1F (stereo not drawn)	-25%	3%	0%	-30%	-1%
COC(=O)[C@@]1(Cc2ccccc2)[C@@H]2C(=CC(=O)[C@H]2CC(=O)C(=O)N(C)C)CN1C(=O)c1ccccc1	7.3µM*	-8%	-2%	?	?
O=C(Cc1ccccc1)NCC(=O)OCC(=O)c1ccc2ccccc2c1	nt	nt	nt	1%	-1%
COCCOC(=O)C1=C(C)NC(C)=C(C(=O)OC(C)C)C1c1cccc([N+](=O)[O-])c1 (stereo not drawn)	12µM*	14%	3%	-1%	-6%
Cc1ccc(NS(=O)(=O)c2ccc3c(ccn3C)c2)cc1C	nt	nt	nt	?	5%
C=C1[C@@H](O)[C@@H]2O[C@]3(CC[C@H](/C=C/[C@@H](C)[C@@H]4CC(C)=CC5(O[C@H](C[C@@](C)(O)C(=O)OC)CC[C@H]5O)O4)O3)CC[C@H]2O[C@@H]1[C@@H](O)C[C@H](C)[C@H]1OC2(CCCCO2)CC[C@H]1C (stereo partly drawn)	?	-1%[38.3 µM]	-2%	0.092µM*	?
CCOC(=O)c1c(NC(=O)c2ccoc2C)sc(C(=O)N(C)C)c1C	7.3µM*	-2%	0%	-16%	-4%
O=[N+]([O-])c1cc(-c2n(-c3ccccn3)c3ccccc3[n+]2-c2ccccn2)ccc1Cl	18µM*	4%	25%	14%	4%
Cc1ccc2cccc(OCC(=O)Nc3cccc(S(=O)(=O)N4CCCC4)c3)c2n1	18µM*	0%	-1%	?	0%
CCN(CCCNC(=O)c1cn(CC)c2ccc(S(=O)(=O)N(C)C)cc2c1=O)c1cccc(C)c1	23µM*	7%	0%	?	-18%
O=C(COC(=O)/C=C/c1ccc([N+](=O)[O-])cc1)NCC1CCCCC1	?	0%	0%	-6%	-11%
COc1cccc(CC(=O)Nc2c(C(=O)N3CCN(c4ccccc4F)CC3)oc3ccccc23)c1	nt	0%	-1%	-7%	3%
CCc1ccc(NC(=O)COCc2cc(-c3ccc(F)cc3)on2)cc1	nt	-14%	4%	2%	-3%
Cc1ccccc1C(=O)Nc1c(C)nc(Nc2ccccc2)nc1Nc1ccccc1	nt	-7%	-1%	?	-10%
COc1ccc2[nH]c(=O)c(CN(Cc3cccs3)S(=O)(=O)c3cccc4nsnc34)cc2c1	1.3µM*	-1%	0%	nt	?

Assay outcomes deposited in PubChem by National Center for Advancing Translational Sciences (NCATS).
